Source: PubChem (National Center for Advancing Translational Sciences (NCATS))
Most compounds without a hit are left out; they make up all but 11% or so of the library.
JMJD2A Tudor inh – qHTS Assay for Inhibitors of JMJD2A-Tudor Domain. AlphaScreen JMJD2A-Tudor / H3K4me3 peptide binding. Potency, µM (doses to about 114 µM), without a hit: at the highest dose activity change, negative = inhibition, most hits filed as inhibitors. actives 4.4% (n = 390,000); also: potency is read from the fitted curve at half-maximal effect; % is scaled to controls: 0 for no effect and ±100 for the full control effect; nearly all actives have a fitted effect of over 50% in size
L3MBTL1 block – qHTS Assay for the Inhibitors of L3MBTL1; Lethal(3)malignant brain tumor-like protein 1 (Homo sapiens), Q9Y468; AlphaScreen L3MBTL1–H3K9me1 peptide binding; Potency, µM (top dose mostly 57.1 µM), without a hit: at the top dose activity, negative = inhibition, hits mostly inhibitors; actives 0.66% (n = 230,000); AID 485360, 2010; also: potency is read from the fitted curve at half-maximal effect; % is scaled to controls: 0 for no effect and ±100 for the full control effect; nearly all actives have a fitted effect of over 60% in size
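L3MBTL1 (50 nM) pre-complexed 30 min with biotinylated H3(1-15)K9me1 peptide (75 nM), then compounds added for 30 min at room temperature; AlphaScreen streptavidin donor/nickel chelate acceptor beads (10 ug/mL final) read after 30 min dark incubation.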
G9a inh – qHTS Assay for Inhibitors of Histone Lysine Methyltransferase G9a | G9a H3K9 monomethylation, AlphaScreen, 2 h | Potency, µM (top dose mostly 102 µM), for the others: at the top dose activity, negative = inhibition, usual class: inhibitors | actives 8.8% (n = 350,000) | AID 504332, 2011; also: potency is read from the fitted curve at half-maximal effect; % is scaled to controls: 0 for no effect and ±100 for the full control effect; nearly all actives have a fitted effect of over 75% in size
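G9a (20 nM) preincubated 15 min RT with compounds, then 500 nM biotinylated H3K9 peptide and 20 uM SAM added; 2 h RT reaction. Monomethyl-H3K9 product detected by AlphaScreen with anti-H3K9me1 antibody, streptavidin donor and anti-rabbit IgG acceptor beads.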
PI5P4K alpha inh – qHTS for Inhibitors of phosphatidylinositol 5-phosphate 4-kinase (PI5P4K); max response, %; PI5P4Kalpha enzyme, ADP-Glo luminescence, 60 min; stronger effect = lower value; Phosphatidylinositol 5-phosphate 4-kinase type-2 alpha (Homo sapiens), P48426; actives 1.2% (n = 330,000); active = max response of -50% or lower; inconclusive = between -30% and -50%; inactive = -30% or higher; also: value at the top dose of about 77 µM; % is scaled to controls: 0 for no effect and ±100 for the full control effect
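Quantitative HTS of the MLSMR library against PI5P4Kalpha with substrate. ATP added last at 5 microM final; room temperature, 60 minutes. Remaining ATP depleted, ADP converted and read as luminescence.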
HP1b chromo inh – HTS for Inhibitors of HP1-beta Chromodomain Interactions with Methylated Histone Tails; actives 0.56% (n = 390,000); AlphaScreen HP1-beta / biotin-H3K9me3 peptide binding; Potency, µM (highest dose often 114 µM), without a hit: at the top dose activity change, negative = inhibition, hits mostly inhibitors; also: potency is read from the fitted curve at half-maximal effect; nearly all actives have a fitted effect of over 70% in size
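AlphaScreen: HP1-beta (50 nM) preformed 30 min with biotin-H3(1-18)K9me3 peptide (50 nM) in PBS pH 7.4, 0.01% Tween-20. Compound added for 30 min at RT, then streptavidin donor/nickel chelate acceptor beads (10 ug/mL) for 30 min.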
BAZ2B block – qHTS Assay for Inhibitors of BAZ2B. Bromodomain adjacent to zinc finger domain protein 2B (Homo sapiens), Q9UIF8. actives 4.4% (n = 360,000). AlphaScreen BAZ2B-H3K14Ac peptide displacement. Potency, µM (top dose mostly 114 µM), for inactives: top-dose activity change, negative = inhibition, most hits filed as inhibitors; also: potency is read from the fitted curve at half-maximal effect; % is scaled to controls: 0 for no effect and ±100 for the full control effect; nearly all actives have a fitted effect of over 60% in size
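BAZ2B 50 nM plus b-H3(5-23)K14Ac 50 nM, PBS pH 7.4/0.01% Tween-20, 30 min RT; compound added (max 110 uM), 30 min RT; streptavidin donor/Ni-chelate acceptor beads 10 ug/mL final, 20 min dark; AlphaScreen read.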
An asterisk follows results filed as active; ? = inconclusive; · = not tested or not shown; ! = not confirmed by another sample; [ ] = remark or other dose. Unless noted, calls follow the shape of the dose curve; as a rule, active = well fitted inhibition curve with a large enough effect; inconclusive = small, poorly fitted or top-dose-only effect; inactive = no such curve, though single readings can be large or run the other way.

SMILES	JMJD2A Tudor inh	L3MBTL1 block	G9a inh	PI5P4K alpha inh	HP1b chromo inh	BAZ2B block
Cc1cccc(OCc2nnc(SC(C)C(=O)O)n2-c2ccccc2)c1 (stereo not given)	-9%	6%[2.29 µM]	1%[0.501 µM]	-53*	48%	-4%
C/C(=N/NC(=O)CNc1ccc(C)cc1)c1ccc(Cl)cc1	?	-12%	45µM*	·	-13%	?
O=C(Nc1ccc(O)cc1C(=O)O)c1cccs1	-10%	-9%	?	0	44%	-36%
COc1ccc(CCn2c(O)c(C3=c4ccccc4=NC3=O)sc2=S)cc1OC	-23%	4%	·	5	15%	-12%
O=S(=O)(O)c1ccc(N=Nc2ccccc2)cc1	-24%	-6%	?	-15	21%	-10%
O=C(/C(C=Nc1ccc(Br)cc1)=C(/O)c1ccco1)C(F)(F)F	-25%	13%	45µM*	-6	38%	-1%
O=C(NCc1ccccc1)c1ccc(Cn2c(=O)c3cccn3c3cccnc32)cc1	10%	·	0%[59 µM]	·	29%	-22%
CCOc1ccccc1CNC(=O)CCC(=O)N1CCSc2ccccc21	-15%	·	-26%[59 µM]	·	33%	-29%
O=C(CN1C(=O)c2ccccc2C1=O)Nc1nnc(C2CCCO2)s1 (stereo not given)	-7%	·	45µM*	·	16%	-15%
COCCCn1c(=S)[nH]c2ccc(N3CCOCC3)cc2c1=O	?	-3%	?	-6	34%	9%
CCN1CCc2c(sc(NC(=O)c3ccc(S(=O)(=O)N4CCCC(C)C4)cc3)c2C(=O)OC)C1 (stereo not given)	-19%	·	-3%[59 µM]	·	34%	0%
COCCNCCCCOc1ccc(Br)cc1C	1.1µM*	5%	5.6µM*	1	?	50µM*
CC1=C(SCc2ccccc2)C(=O)c2ccccc2C1=O	14µM*	·	·	?	?	·
O=C(O)c1n[nH]c2c1CCCCC2	?	10%	10µM*	·	3%	50µM*
COc1ccc2[nH]c(C)c(CCNc3ccc(C(F)(F)F)cc3[N+](=O)[O-])c2c1	22µM*	-24%	11µM*	11	?	28µM*
O=C(O)c1ccccc1Nc1cc(Cl)c2nonc2c1[N+](=O)[O-]	-21%	·	45µM*	-12	32%	-33%
COc1cc(OC)c2c(-c3ccccc3)cc(=O)oc2c1C(CCN1CCOCC1)c1ccc2c(c1)OCO2 (stereo not given)	32µM*	-14%	-44%[59 µM]	-2	?	·
O=C(Cc1ccc2ccccc2c1)Nc1ccccc1Br	4%	4%	20%	-5	31%	-3%
COc1cc2ccccc2cc1C(=O)N(CCN(C)C)c1nc2c(C)cccc2s1	?	·	13µM*	2	11%	?
COc1ccc(N2CC(NC(=O)COc3ccc4ccccc4c3)CC2=O)cc1 (stereo not given)	-25%	·	-3%[59 µM]	·	5%	-2%
Cc1cccc(-n2cc(-c3ccccc3)c3c(N4CCC(C)CC4)ncnc32)c1	-34%	·	-36%[59 µM]	·	41%	-26%
O=c1ccc(N=Nc2ccccc2)ccc1O	50µM*	-11%	45µM*	0	?	11µM*
COCCNC(=O)c1cc(S(=O)(=O)N2CCCCC2)ccc1N1CCOCC1	-4%	5%	-44%	8	24%	?
N#Cc1nc(-c2ccc(Cl)cc2)oc1NCc1ccco1	-8%[11.4 µM]	·	-8%[12.7 µM]	-6	-31%	-31%
O=C(CSc1nnc(-c2cccs2)n1-c1ccccc1)c1ccc2c(c1)OCCO2	-2%	-4%	40µM*	-6	26%	11%
SMILES	JMJD2A Tudor inh	L3MBTL1 block	G9a inh	PI5P4K alpha inh	HP1b chromo inh	BAZ2B block
CCOC(=O)N1CCN(C(=O)c2ccc3c(c2)N(Cc2ccccc2)CCS3)CC1	-32%	-4%	?	-6	21%	?
O=C(Nc1cnc(N2CCC(N3CCCCC3)CC2)c(C(=O)O)c1)c1ccc(Br)cc1	79µM*	·	?	·	-3%	?
NC(=O)/C(=N\O)c1ccccc1	-15%	2%	-12%	-3	36%	7%
Cc1cc(C)c(S(=O)(=O)n2cnc3ccccc32)c(C)c1	-12%	·	89µM*	·	37%	-9%
NNC(=O)CCn1nnc2ccccc21	4%	12%	·	7	23%	-17%
CCOC(=O)C1CCCN(Cc2cn3c(-c4ccc(Br)cc4)nnc3s2)C1 (stereo not given)	0%	·	-13%[59 µM]	·	30%[57 µM]	3%
CC1(C)CCC(C)(C)c2cc([S+](=O)([O-])N3CCN([S+](=O)([O-])c4c(F)cccc4F)CC3)ccc21	-22%	·	·	·	·	·
O=C(Nc1nnc(S(=O)(=O)N2CCCC2)s1)c1ccccc1Cl	?	3%	?	-10	37%	5µM*!
CCC(CO)Oc1cc(NCc2cccc(OC)c2)c2ncn(C(C)C)c2c1 (stereo not given)	?	-12%	·	3	15%	·
CC(C)Nc1nnc(SCC(=O)Nc2ccc(F)cc2)s1	-6%	-5%	40µM*	·	11%	3%
O=C1C2CC=C(Cl)CC2C(=O)N1CCCCCCN1C(=O)C2CC=C(Cl)CC2C1=O (stereo not given)	45µM*	·	11µM*	·	?	45µM*
O=[N+]([O-])c1ccc(NC2CCCC2)cc1	-36%	-5%	-6%[59 µM]	-1	-1%	-29%
O=c1oc2ccccc2cc1-c1nc(-c2cccs2)no1	10%	·	-3%[59 µM]	·	42%	7%
CCOc1cc2[nH]c(=S)n(Cc3ccc(C(=O)O)cc3)c(=O)c2cc1OCC	?	·	18µM*	0	-1%	-11%
N#Cc1cnc2sc3ccccc3n2c1=N	0%	·	-10%	-61*	38%	0%
CCCCCC(=O)Nc1cc(S(=O)(=O)O)cc2cc(S(=O)(=O)O)cc(O)c12	1.1µM*	·	·	-86*	1.4µM*	·
CCOC(=O)C1CCCN(C2=NC(=O)/C(=C/c3ccc(OC)cc3)S2)C1 (stereo not given)	-15%	·	-5%	1	17%	2%
Fc1ccc(F)c(CN2CCN(c3ncccn3)CC2)c1	-21%	10%	-10%[59 µM]	·	15%	-35%
O=C(O)C1CCCN1S(=O)(=O)c1cccc(S(=O)(=O)N2CCCC2C(=O)O)c1 (stereo not given)	-13%	-2%	3.2µM*	-5	65%	-8%
